# Bioassay records as filed in PubChem.
# Hits are enriched below; roughly 3.1% of the tested compounds scored in any of these assays.
# Anthrax LF inh2: Bacillus anthracis LF protease inhibitors, primary screen, biochemical, multiplex microsphere, MLPCN library | Lethal factor (Bacillus anthracis), P15917 | multiplex microsphere protease cleavage assay | inhibition, % at 10 µM | 360,000 compounds, 0.12% hits; further: plate controls were buffer without enzyme for full effect and enzyme alone for no effect
# BoNT F protease: BoNT/F light chain protease inhibitors, primary screen, biochemical, flow cytometry, MLPCN library | Botulinum neurotoxin type F light chain protease (Clostridium botulinum) | Multiplex microsphere protease cleavage assay | inhibition, % at 10 µM | 360,000 compounds, 0.22% hits | AID 588497, 2011; in the data active means inhibition above about 35%, passing the limit was not always enough; inconclusive means no clear call, values can overlap the other calls; further: plate controls were buffer without enzyme for full effect and enzyme alone for no effect
# BoNT-A LC inh2: BoNT/A light chain protease inhibitors, primary screen, biochemical, flow cytometry, MLPCN library. Botulinum neurotoxin type A light chain protease (Clostridium botulinum A str. ATCC 3502). inhibition, % at 10 µM. 360,000 compounds, 0.17% hits. multiplex microsphere protease substrate cleavage; further: plate controls were buffer without enzyme for full effect and enzyme alone for no effect
# SSB-PriA inh: inhibitors of Klebsiella pneumoniae PriA binding to SSB C-terminal tail, primary screen, biochemical, AlphaScreen; inhibition, % at 33 µM; AID 1272365, 2023; AlphaScreen SSBct-PriA binding, biotinylated peptide; 430,000 compounds, 0.6% hits; PriA–SSB C-terminal tail interaction (Klebsiella pneumoniae); in the data active means inhibition mostly above about 37%, no sharp cut-off; inactive means mostly below about 20%;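 further: plate controls were negative control peptide for no effect and reference peptide for full effect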
# Bead autofluor: flagged as autofluorescent in microsphere protease counterscreen; compound autofluorescence counterscreen, microsphere flow cytometry; active compounds read high; fluorescence intensity (no concentration beside the values); 360,000 compounds, 3.1% hits; in the data active means fluorescence intensity above about 16000; inconclusive means no clear call, values can overlap the other calls
# The depositor's hits bear a star; ? = inconclusive; . = no result given; ! = repeats disagree. Unless noted, no stated cut-off is given here; in the data, active means inhibition above about 30%; inconclusive means no clear call, values can overlap the other calls; inactive means below that.
SMILES,Anthrax LF inh2,BoNT F protease,BoNT-A LC inh2,SSB-PriA inh,Bead autofluor
COc1cc(NC(=O)Nc2cccc(Cl)c2)c(OC)cc1NC(=O)CN1CCCCC1,-1,-7,0,50*,2833
O=C(c1ccccc1C(F)(F)F)N1CCN(S(=O)(=O)c2ccccc2)CC1,2,1,1,-10,19835*
Cc1cc(C)c(C)c(S(=O)(=O)N2CCN(C(=O)c3cc(=O)[nH]c4ccccc34)CC2)c1C,-9,11,8,11,20107*
O=S(=O)(CC(CN1CCCC1)N1CCCC1)c1ccc2ccccc2c1 (stereo not given),-4,7,3,2,26003*
O=C(CN1CCOCC1)Nc1nc(-c2ccccc2)cs1,4,-6,-3,1,4108
Cc1ccc(C2=NCN(c3ccc([N+](=O)[O-])cc3)C(=S)N2)cc1,.,.,.,5,.
C=CCN(CC(=O)NCc1ccccc1)C(=O)c1csnn1,0,-1,-2,-13,24034*
Cc1ccc(Nc2c3c(nc4ncnn24)CC(C)CC3)cc1 (stereo not given),0,-10,0,-13,3867
Cc1ccccc1OCC(=O)N/N=C1\CCOc2c(C)cccc21,0,0,-1,.,20512*
CC12CCC3C(CCC4(O)CC(O)CCC34C=NO)C1(O)CCC2C1=COC(=O)C1 (stereo not given),-3,3,0,-20,3652
Cc1csc(C(=O)NCCc2nc(-c3cccs3)cn2C)c1,.,.,.,4,.
O=c1[nH]c(SCc2nc(-c3ccccc3Cl)no2)nc2ccsc12,.,.,.,-12,.
COc1cccc(-c2nc(CS(=O)CC(=O)NC(C)CCc3ccccc3)c(C)o2)c1 (stereo not given),-3,1,-2,-12,4501
O=C(NCc1cccs1)NCC1(c2ccsc2)CCCC1,.,.,.,-4,.
CCN(CC)CCN(C(=O)c1ccc(S(=O)(=O)N2CCCCCC2)cc1)c1nc2ccc(Cl)cc2s1,.,.,.,-3,.
Cc1ccc(-c2csc3nc(SCC(=O)Nc4nsc(-c5ccccc5)n4)n(-c4ccccc4)c(=O)c23)cc1C,.,.,.,-2,.
CC(NS(C)(=O)=O)C(c1cccs1)N1CCN(C)CC1 (stereo not given),-3,2,0,0,16401*
CC(=O)Nc1ccc(C(=O)CSc2nc3ccccc3n2CC(=O)N2CCCC2)cc1,-1,-4,0,-11,16357*
FC(F)(F)c1cccc(Oc2ccc3c(C(F)(F)F)cc(C(F)(F)F)nc3n2)c1,-2,1,?,-8,21842*
O=C(/C=C/c1cccs1)Nc1ccc2scnc2c1,.,.,.,14,.
CSc1ccccc1C(=O)Nc1ccc(C)c(C)c1,-9,1,?,-5,16135*
CC(=O)Nc1c(O)nc(SCC(=O)Nc2sc3c(c2C#N)CCCCCC3)[nH]c1=O,-4,2,3,16,19485*
C(=NNc1nc(-c2ccccc2)cs1)c1ccncc1,.,.,.,-7,.
O=C(c1cn(-c2cccc(F)c2)nn1)N1CCN(c2ccccc2F)CC1,.,.,.,-4,.
CC(=O)c1cc(NC(=O)c2ccc(Cl)cc2)c(=O)oc1/C=C/N(C)C,2,1,?,-9,25493*
SMILES,Anthrax LF inh2,BoNT F protease,BoNT-A LC inh2,SSB-PriA inh,Bead autofluor
Cc1cc(C)n2nc(C(=O)N3CCOCC3)nc2n1,-4,6,0,-30,8807
CCc1c(C)nc(SCC(=O)Nc2c(C)n(C)n(-c3ccccc3)c2=O)[nH]c1=O,0,5,4,-9,21804*
COc1ccc(OC)c2sc(N(CCN(C)C)C(=O)c3ccc4ccccc4c3)nc12,-1,0,-2,54*,5986
O=C(Nc1ccccc1Cl)Nc1ccccc1-c1cn2ccsc2n1,.,.,.,-4,.
CCOC(=O)c1cccc(NC(=O)CSc2nc3c(-c4ccccc4)c[nH]c3c(=O)n2C)c1,.,.,.,-4,.
Cc1cc(C)c2c(n1)nn1c(NCCN3CCOCC3)cc(C)nc21,0,4,0,-5,23370*
Cc1ccc(C(=O)NCC(=O)OCC(=O)Nc2ccc(Cl)cc2C(F)(F)F)cc1C,0,38*,5,2,2860
C=CCNC(=O)c1oc2ccc(S(=O)(=O)N(CC)CC)cc2c1C,-2,-5,-4,-16,24786*
Cc1ccc2[nH]c(=O)c(CN(CC3CCCO3)S(=O)(=O)c3c(C)ccc4nsnc34)cc2c1 (stereo not given),-6,4,?,-10,19816*
